From PubChem BioAssay
Pol kappa inh = DNA polymerase kappa (human) inhibition; AID 588579; Potency, µM (top dose mostly 107 µM), most hits filed as inhibitors; Q9UBT6; purified Pol kappa, fluorescent DNA synthesis assay, 10 min; actives 0.53% (n = 400,000)
Target sequence (Q9UBT6 whole entry, looked up): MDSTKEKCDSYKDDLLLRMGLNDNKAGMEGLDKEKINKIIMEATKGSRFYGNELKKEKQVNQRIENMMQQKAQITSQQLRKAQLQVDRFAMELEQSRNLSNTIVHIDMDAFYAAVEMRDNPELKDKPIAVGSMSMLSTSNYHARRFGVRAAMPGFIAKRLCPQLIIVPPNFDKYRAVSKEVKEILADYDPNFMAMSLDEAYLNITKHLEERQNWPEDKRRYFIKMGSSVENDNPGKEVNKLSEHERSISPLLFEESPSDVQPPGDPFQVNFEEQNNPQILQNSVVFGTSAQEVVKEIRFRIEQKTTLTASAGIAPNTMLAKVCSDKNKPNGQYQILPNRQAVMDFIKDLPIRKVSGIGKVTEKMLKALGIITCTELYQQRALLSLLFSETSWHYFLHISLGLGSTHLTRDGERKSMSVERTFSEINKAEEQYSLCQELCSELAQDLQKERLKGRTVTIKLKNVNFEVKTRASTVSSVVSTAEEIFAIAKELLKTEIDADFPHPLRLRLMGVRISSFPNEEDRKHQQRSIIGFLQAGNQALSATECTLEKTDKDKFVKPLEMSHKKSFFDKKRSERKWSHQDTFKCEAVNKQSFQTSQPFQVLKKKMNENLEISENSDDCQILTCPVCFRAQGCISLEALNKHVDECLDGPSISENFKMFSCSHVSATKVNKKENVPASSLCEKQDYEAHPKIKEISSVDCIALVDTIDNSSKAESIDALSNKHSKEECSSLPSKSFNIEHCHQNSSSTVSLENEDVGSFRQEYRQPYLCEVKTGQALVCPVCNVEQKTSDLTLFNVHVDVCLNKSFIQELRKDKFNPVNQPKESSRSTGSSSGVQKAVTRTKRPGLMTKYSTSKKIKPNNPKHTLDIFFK
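Readout: fluorescence, taken kinetically at 0 and 10 min. Conditions: 10 nM Pol kappa, 15 min RT compound preincubation, 50 nM substrate final. Controls: enzyme-free buffer wells.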
FEN1 inh = human FEN1 inhibition | actives 0.35% (n = 390,000) | P39748 | Recombinant FEN1 flap cleavage, fluorescence, 15 min | Potency, µM (titrated, usually from 114 µM), usual class: inhibitors; further: nearly all actives have a fitted effect of over 65% in size
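FEN1 at 10 nM, compound pretreatment for 15 min (room temperature), 50 nM final substrate to initiate; endpoint reads at 0 and 15 min; DMSO-only plates used as vehicle background.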
POLH inh = blocks human DNA polymerase eta activity. recombinant Pol eta, fluorescent DNA replication assay. Potency, µM (titrated, usually from 114 µM), actives largely listed as inhibitors. actives 1.2% (n = 390,000)
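Pol eta (10 nM) was preincubated with compounds for 15 min at room temperature, after which fluorescent replication substrate (50 nM final) was added to start the reaction. Fluorescence was read kinetically at 0 and 10 min.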
Pol beta inh = DNA polymerase beta (human) inhibition. Pol beta primer extension/strand displacement, fluorescence kinetic. actives 1.3% (n = 340,000). Potency, µM (titrated, usually from 114 µM), actives largely listed as inhibitors. P06746
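Pol beta (10 nM) and compounds were preincubated 15 min at room temperature, then 50 nM substrate (final) started primer extension/strand displacement. Reads were taken at 0 and 10 min; concentration-response data were fitted to a four-parameter Hill equation.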
WRN helicase inh = WRN helicase (human) inhibition | Q14191 | WRN helicase unwinding, fluorescent forked duplex, kinetic | Potency, µM (highest dose often 114 µM), most hits filed as inhibitors | actives 0.46% (n = 360,000); further: nearly all actives have a fitted effect of over 55% in size
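WRN at 20 nM final was preincubated with compound for 15 min at room temperature; reaction started with 100 nM forked duplex oligonucleotide carrying fluorophore and quencher plus 2 mM ATP (final). Unwinding followed kinetically by red fluorescence (ex 525/em 598 nm).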
Pol iota inh = DNA polymerase iota (human) inhibition; Q9UNA4; Pol iota fluorescent replication assay, 10 min; Potency, µM (highest dose often 115 µM), usual class: inhibitors; actives 1% (n = 390,000); AID 588590
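Fluorescent replication assay read twice, at 0 min and 10 min after adding 50 nM (final) substrate. Enzyme (10 nM) and compounds were first incubated 15 min at room temperature; enzyme-free buffer wells were negative controls.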
A number is an active result; . = inactive; ? = inconclusive; / = no result shown; [ ] = remark or other dose. Only some compounds are listed: those with a hit (about 2.4% of all), similar ones and a draw of the others. The call rests on the fitted dose curve; in most records, active means well fitted curve in the direction sought with a large enough effect; inconclusive means small, poorly fitted or top-dose-only effect, or another doubt; inactive means no such curve, though single readings can be large; an effect the other way counts as inactive or inconclusive.

SMILES	Pol kappa inh	FEN1 inh	POLH inh	Pol beta inh	WRN helicase inh	Pol iota inh
NS(=O)(=O)c1ccc(CCNC(=O)Cn2c(=O)c3cccn3c3ccc(F)cc32)cc1	.	.	.	44.7µM	/	.
O=C(Nc1nc2c(Cl)cccc2s1)c1ccc([N+](=O)[O-])o1	.	.	50.1µM	.	.	.
Cc1cc(C(C)C)n2c(nc3ccccc32)c1C#N	/	/	/	.	/	/
Oc1c(Cl)cc(Cl)cc1/C=C/c1ccc2cccc(O)c2n1	.	.	.	28µM	.	.
O=C(Nc1ccc(S(=O)(=O)N2CCOCC2)cc1)c1nn(-c2ccc(F)cc2)ccc1=O	.	.	.	.	.	.
CCNc1nc(NCC)n2c(SCC(=O)Nc3cc(Cl)ccc3OC)nnc2n1	.	.	?	/	.	?
CCOc1cc(/C=C/c2cccc[n+]2C)ccc1OCC(=O)Nc1ccc(C)cc1	?	.	.	12.6µM	.	?
C[C@H](CCC(=O)NCC(=O)O)C1CC[C@H]2C3CC[C@@H]4C[C@H](O)CC[C@]4(C)C3C[C@H](O)[C@]12C (some centres not stated)	.[19.4 µM]	/	/	/	/	/
C[N+](C)(C)CC(=O)N/N=C/c1c2ccccc2cc2ccccc12	.	50.1µM	.	44.7µM	.[11.6 µM]	.
CNc1nc(-c2ccccc2)c(-c2ccccc2)s1	.	.	/	/	/	.
Cc1ccc(-c2cc(C(=O)NCc3cnn(C)c3)c3cc(Br)ccc3n2)cc1	.	.	79.4µM	.	.	.
Cc1cccc(C2C=C(c3ccc(C)c(C)c3)Nc3nnnn32)c1 (configuration not stated)	.	.	.	.	/	?
COc1ccc(N(CC(C)C)S(=O)(=O)c2nnc(NC(=O)c3ccco3)s2)cc1	.	.	79µM	.	.[11.6 µM]	?
O=C(CNC(=O)c1ccc(F)cc1)N/N=C/c1cc(Br)ccc1OC(=O)/C=C/c1ccco1	.	.	56µM	?	.[11.6 µM]	?
CC1OC(OCC2OC(Oc3cc(O)c4c(c3)OC(c3ccc(O)cc3)CC4=O)C(O)C(O)C2O)C(O)C(O)C1O (configuration not stated)	.[12 µM]	/	/	/	/	/
COc1cc(OC)c(N(C)C(=O)c2sc3nc4n(c(=O)c3c2C)CCCCC4)cc1Cl	.	.	.	.	/	.
COc1ccc(/C=N\NC(=O)c2cc3c(ccc4ccccc43)o2)cc1O	.	?	50µM	.	.[11.6 µM]	28µM
COc1ccc(SCC(CC(C)C)N2CCN(CCc3ccccc3)CCC2=O)cc1 (configuration not stated)	.	.	/	/	/	.
[S-]c1nnc(-c2ccc(Br)cc2)n1-c1ccccc1.[Zn+2]	.	.	.	.	.	2.8µM
NC(C(=O)O)c1cccc(O)c1 (configuration not stated)	.[19.4 µM]	/	/	/	/	/
Nc1c(N=Nc2ccc([N+](=O)[O-])cc2)c(S(=O)(=O)O)cc2cc(S(=O)(=O)O)c(/C=C/c3ccccc3)c(O)c12	31.6µM	11.2µM	/	/	/	25.1µM
CC1S/C(=C(\C#N)C(=O)NCc2ccco2)N(Cc2ccco2)C1=O (configuration not stated)	89µM	.	?	.	?	22µM
Cc1cccc(OCC(=O)Nc2nnc(-c3ccco3)s2)c1	.	.	.	?	.	.
COc1ccc(Cl)cc1NC(=O)Cn1nnc(C(=O)NCc2ccc3c(c2)OCO3)c1N	.	.	.	.	.	.
Cc1cc(C)cc(NC(=O)Cn2nnc(-c3nc(-c4ccncc4)no3)c2N)c1	.	.	.	?	/	.
SMILES	Pol kappa inh	FEN1 inh	POLH inh	Pol beta inh	WRN helicase inh	Pol iota inh
Cc1c(C(=O)NC(C)C)oc2c1-c1[nH]ncc1CC2	.	.	.	.	.	25µM
COC(=O)c1ccc(NCc2c(O)ccc(O)c2Br)cc1Cl	.	.	.	/	50µM	.
CC1Cc2cc(S(=O)(=O)CCC(=O)Nc3ccc(F)cc3Cl)ccc2N1C(=O)C1CC1 (configuration not stated)	.	.	.	.	/	.
Cc1ccc(S(=O)(=O)c2c(N)n(CCCN(C)C)c3nc4ccccc4nc23)cc1	.	.	.	.	.	.
COC(=O)c1[nH]c2c(c1C)C(=O)CC(c1ccc(C)cc1)C2 (configuration not stated)	.	.	?	.	.	.
COc1ccc2c(c1)n([O-])c1c([n+]2=O)CCC1	.	.	22µM	.	.	?
CCCCC1=CC2=CC(=O)C(C)(OC(=O)c3cccs3)C(=O)C2=CO1 (configuration not stated)	?	.	22.4µM	/	.	?
C/C(=N/NS(=O)(=O)c1ccccc1)c1c[nH]c2ccccc12	.	.	.	.	.[11.6 µM]	89µM
Cc1ccc(C(=O)OCc2nc3ccsc3c(=O)[nH]2)o1	.	.	.	/	.	?
COc1ccc(-c2nnc(SCCOc3ccccc3C)o2)cc1OC	.	.	.	.	/	.
O=c1/c(=C/c2ccco2)sc2nc(-c3ccccc3Br)nn12	79µM	.	16µM	35µM	?	?
